The full data set covers some 21,000 targets. This sample favours those with the largest changes.

The values that follow come from the supplement of paper PMC12067093, “Discovery and optimisation of a covalent ligand for TRIM25 and its application to targeted protein ubiquitination” (Chemical Science, 2025).
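Further: competitive chemoproteomic profiling in live THP-1 cells with an iodoacetamide desthiobiotin (IA-DTB) probe, comparing probe-labelled peptide intensities in compound-treated cells against DMSO-treated controls.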

Chain of UniProt Q8N1F8 (Q8N1F8 whole entry, looked up): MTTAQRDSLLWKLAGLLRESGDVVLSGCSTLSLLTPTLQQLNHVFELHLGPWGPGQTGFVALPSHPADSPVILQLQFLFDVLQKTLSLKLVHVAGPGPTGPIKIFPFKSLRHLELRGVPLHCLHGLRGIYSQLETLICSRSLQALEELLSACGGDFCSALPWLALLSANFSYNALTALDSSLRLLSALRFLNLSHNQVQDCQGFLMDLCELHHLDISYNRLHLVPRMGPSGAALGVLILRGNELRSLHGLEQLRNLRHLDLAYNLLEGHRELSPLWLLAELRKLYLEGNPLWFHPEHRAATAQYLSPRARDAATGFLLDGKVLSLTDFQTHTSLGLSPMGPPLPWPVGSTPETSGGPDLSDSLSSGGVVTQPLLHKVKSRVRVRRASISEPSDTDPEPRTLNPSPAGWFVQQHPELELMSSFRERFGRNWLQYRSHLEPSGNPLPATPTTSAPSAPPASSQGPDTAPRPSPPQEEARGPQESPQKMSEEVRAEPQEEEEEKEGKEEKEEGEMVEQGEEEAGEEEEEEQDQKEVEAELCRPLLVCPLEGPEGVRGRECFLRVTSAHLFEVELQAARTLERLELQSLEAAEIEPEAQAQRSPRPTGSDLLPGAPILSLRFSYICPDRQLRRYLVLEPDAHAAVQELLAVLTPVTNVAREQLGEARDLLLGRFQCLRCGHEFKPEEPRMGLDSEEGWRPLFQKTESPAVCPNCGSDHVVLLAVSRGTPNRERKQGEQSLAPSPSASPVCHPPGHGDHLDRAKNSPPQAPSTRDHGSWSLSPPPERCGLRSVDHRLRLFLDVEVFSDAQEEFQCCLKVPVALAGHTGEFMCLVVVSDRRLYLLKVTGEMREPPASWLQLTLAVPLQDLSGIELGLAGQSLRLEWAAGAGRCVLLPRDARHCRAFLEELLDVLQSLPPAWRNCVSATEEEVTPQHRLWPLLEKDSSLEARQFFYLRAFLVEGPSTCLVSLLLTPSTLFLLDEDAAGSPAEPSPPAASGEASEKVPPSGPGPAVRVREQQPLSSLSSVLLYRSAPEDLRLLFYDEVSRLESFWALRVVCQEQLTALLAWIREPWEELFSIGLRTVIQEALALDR
Chain of UniProt Q9UGI8 (Q9UGI8 whole entry, looked up): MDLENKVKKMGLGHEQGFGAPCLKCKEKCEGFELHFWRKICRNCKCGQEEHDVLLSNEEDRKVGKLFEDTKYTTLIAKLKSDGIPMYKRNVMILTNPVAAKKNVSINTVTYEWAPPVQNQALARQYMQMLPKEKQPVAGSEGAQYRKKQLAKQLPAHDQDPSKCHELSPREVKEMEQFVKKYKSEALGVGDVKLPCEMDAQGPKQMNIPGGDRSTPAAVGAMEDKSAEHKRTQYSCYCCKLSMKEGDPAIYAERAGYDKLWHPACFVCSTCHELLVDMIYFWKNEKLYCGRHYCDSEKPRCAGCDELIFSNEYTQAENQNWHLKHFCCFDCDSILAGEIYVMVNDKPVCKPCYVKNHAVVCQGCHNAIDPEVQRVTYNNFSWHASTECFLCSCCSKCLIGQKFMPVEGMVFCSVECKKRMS
Chain of UniProt Q15654 (Q15654 whole entry, looked up): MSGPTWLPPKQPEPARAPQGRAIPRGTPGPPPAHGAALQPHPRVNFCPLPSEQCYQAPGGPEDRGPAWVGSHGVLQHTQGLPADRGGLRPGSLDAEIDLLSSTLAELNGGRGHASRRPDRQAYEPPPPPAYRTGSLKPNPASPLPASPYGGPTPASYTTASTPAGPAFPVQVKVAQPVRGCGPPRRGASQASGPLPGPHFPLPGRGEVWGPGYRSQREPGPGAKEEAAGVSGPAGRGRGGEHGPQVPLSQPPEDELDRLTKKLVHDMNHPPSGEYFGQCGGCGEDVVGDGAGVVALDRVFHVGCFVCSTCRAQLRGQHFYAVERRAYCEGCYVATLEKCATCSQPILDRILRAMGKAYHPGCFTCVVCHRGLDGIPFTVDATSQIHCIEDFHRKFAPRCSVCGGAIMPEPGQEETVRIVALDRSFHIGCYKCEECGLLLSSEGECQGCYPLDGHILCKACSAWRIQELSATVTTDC
Chain of UniProt P50502 (P50502 whole entry): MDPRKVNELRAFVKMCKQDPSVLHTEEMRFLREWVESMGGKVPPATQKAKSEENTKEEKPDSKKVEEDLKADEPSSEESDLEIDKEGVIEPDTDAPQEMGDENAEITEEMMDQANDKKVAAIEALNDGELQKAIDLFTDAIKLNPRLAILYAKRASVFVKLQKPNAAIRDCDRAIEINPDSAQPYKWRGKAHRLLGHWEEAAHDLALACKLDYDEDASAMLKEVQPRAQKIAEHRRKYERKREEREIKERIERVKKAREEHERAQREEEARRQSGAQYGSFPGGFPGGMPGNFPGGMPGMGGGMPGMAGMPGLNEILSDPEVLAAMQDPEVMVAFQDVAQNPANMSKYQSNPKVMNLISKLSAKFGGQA
Chain of UniProt Q9C0D5 (Q9C0D5 whole entry, looked up): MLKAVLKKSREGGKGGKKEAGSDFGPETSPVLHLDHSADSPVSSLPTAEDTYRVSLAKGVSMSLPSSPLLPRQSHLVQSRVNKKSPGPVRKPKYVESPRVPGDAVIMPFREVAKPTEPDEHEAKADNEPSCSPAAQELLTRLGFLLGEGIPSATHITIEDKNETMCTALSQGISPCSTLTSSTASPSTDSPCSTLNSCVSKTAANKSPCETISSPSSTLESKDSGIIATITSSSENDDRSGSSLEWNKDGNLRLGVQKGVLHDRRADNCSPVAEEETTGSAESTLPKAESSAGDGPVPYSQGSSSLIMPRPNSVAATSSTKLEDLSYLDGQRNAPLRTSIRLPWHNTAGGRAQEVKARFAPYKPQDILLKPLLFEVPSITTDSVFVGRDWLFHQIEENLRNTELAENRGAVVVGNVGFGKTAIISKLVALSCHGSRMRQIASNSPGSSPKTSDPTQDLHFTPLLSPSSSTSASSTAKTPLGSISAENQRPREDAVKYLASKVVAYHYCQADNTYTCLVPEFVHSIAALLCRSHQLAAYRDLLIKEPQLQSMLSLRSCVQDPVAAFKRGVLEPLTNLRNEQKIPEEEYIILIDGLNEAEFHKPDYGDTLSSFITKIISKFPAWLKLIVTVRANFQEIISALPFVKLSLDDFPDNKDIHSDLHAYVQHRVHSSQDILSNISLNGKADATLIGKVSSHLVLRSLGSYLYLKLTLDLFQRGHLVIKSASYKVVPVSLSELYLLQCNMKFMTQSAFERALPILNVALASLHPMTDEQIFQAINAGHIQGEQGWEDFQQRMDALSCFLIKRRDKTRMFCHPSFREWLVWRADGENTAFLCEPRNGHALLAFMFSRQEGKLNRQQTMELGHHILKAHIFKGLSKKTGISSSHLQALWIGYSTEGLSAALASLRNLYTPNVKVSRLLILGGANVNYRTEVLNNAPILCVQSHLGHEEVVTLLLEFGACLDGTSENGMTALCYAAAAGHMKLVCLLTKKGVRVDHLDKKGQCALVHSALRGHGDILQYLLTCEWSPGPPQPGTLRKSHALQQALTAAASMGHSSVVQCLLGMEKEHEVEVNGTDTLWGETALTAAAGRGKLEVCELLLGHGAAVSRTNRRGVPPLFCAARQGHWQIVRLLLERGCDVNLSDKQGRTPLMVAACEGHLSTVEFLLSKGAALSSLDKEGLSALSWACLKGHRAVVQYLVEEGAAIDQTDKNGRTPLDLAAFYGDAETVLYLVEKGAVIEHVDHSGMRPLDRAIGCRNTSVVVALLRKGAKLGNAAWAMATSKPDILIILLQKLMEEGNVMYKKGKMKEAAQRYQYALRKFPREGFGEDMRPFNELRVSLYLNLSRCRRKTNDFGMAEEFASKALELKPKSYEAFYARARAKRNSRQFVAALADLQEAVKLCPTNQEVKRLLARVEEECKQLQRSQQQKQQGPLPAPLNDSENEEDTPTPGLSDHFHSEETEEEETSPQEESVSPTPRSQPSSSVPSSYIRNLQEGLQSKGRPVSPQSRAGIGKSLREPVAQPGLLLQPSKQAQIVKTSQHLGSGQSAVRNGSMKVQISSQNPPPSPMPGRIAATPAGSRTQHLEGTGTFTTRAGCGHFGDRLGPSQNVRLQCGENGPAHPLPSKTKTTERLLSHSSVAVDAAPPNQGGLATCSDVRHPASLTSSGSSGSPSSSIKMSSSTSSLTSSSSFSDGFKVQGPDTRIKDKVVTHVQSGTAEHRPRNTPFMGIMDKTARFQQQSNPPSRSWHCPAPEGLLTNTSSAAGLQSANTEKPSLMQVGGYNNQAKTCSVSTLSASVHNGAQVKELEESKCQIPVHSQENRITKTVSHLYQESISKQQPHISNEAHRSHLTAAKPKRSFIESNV
Chain of UniProt A2RTX5 (A2RTX5 whole entry, looked up): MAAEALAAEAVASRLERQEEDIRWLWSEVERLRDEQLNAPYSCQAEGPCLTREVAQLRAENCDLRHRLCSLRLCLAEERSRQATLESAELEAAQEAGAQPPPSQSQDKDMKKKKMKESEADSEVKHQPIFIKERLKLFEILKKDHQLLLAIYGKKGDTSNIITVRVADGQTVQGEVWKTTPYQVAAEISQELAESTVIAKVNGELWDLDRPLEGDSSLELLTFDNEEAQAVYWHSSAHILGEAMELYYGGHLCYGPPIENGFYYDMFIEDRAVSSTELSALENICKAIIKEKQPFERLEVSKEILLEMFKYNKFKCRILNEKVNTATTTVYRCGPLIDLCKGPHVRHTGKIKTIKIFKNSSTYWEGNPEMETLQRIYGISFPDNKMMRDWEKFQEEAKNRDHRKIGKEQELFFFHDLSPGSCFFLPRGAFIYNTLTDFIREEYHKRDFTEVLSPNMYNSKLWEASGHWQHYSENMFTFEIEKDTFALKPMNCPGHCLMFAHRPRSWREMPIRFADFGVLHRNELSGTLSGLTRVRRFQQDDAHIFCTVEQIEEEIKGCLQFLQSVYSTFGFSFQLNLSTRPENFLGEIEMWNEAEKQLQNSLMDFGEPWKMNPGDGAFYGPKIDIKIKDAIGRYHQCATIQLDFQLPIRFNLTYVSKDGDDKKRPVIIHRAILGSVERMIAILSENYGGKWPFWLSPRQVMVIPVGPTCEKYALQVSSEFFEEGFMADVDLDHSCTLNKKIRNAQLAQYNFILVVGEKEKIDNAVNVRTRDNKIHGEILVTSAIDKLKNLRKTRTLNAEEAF

Compound in this assay: CC1Cc2ccccc2N1C(=O)C1CCCN(C1)C(=O)CCl (mixture of isomers) [TRIM25 ligand 11 (diastereomer mixture)]
Briefly: probe-labelled cysteine peptide fold change vs DMSO (competition) (log2 fold change); higher = less target engagement (more negative = stronger competition). Particulars: 50 µM; THP-1; incubation time: 4 h.
As to “TANC1_Q9C0D5_800_MDALSCFLIK (UniProt Q9C0D5)”, the “probe-labelled cysteine peptide fold change” value is 0.0229.

On to “TRIP6_Q15654_362+365+368_AYHPGCFTCVVCHR (UniProt Q15654)”, for which the “probe-labelled cysteine peptide fold change” value came to 0.0784.

As for “TES_Q9UGI8_22_MGLGHEQGFGAPCLK (UniProt Q9UGI8)”, the “probe-labelled cysteine peptide fold change” value is -0.176.

As for “ST13_P50502_209_LLGHWEEAAHDLALACKLDYDEDASAMLK (UniProt P50502)”, the “probe-labelled cysteine peptide fold change” value was -0.574.

On to “TAF2_Q6P1X5_357_CLAQSLAQQFFGCFISR (UniProt Q6P1X5)”, for which the “probe-labelled cysteine peptide fold change” value is -0.862.

With “TARSL2_A2RTX5_546_FQQDDAHIFCTVEQIEEEIK (UniProt A2RTX5)”, the “probe-labelled cysteine peptide fold change” value turned out to be 0.235.

For the target “STK11IP_Q8N1F8_918_NCVSATEEEVTPQHR (UniProt Q8N1F8)”, the “probe-labelled cysteine peptide fold change” value stood at 0.108.
